# Measured values reported in ChEMBL document CHEMBL4513216, “Probing the Open Global Health Chemical Diversity Library for Multistage-Active Starting Points for Next-Generation Antimalarials” (ACS Infect Dis, 2020).
# Hit rate of the full screen: of about 69,000 compounds, about 8,600 (12%) showed an effect of 50% or more. The sample as a whole holds a higher share of strong results than the screen did.
# Tested on: Plasmodium berghei
# Experiment: Screen against P. berghei liver stage (PbLuc), transformed with Luciferase, at 10uM
# Assay type: functional, HepG2
# Settings: tested at 10 uM
row,SMILES,INHIBITION
1,Cc1ccc(CC(=O)N(C)CC2(O)CCCN(c3ccccn3)C2)s1 (configuration not stated),-2.11%
2,CN1CC(C(=O)Nc2ccc(OCC(F)(F)C(F)F)nc2)CC1=O (configuration not stated),-14.6%
3,N#CCSCCCN1CCN(C(=O)c2ccc(Cl)cc2)CC1,3.47%
4,CC(C)c1nnc(CN2CCCC(Cn3cncn3)C2)o1 (configuration not stated),22.03%
5,NC(=O)C1CCN(C(=O)CCn2c(C(F)(F)F)cc3cccnc32)CC1,1.5%
6,Cc1nc(C)c(CCN2CCC(Oc3ccccc3F)CC2)s1,86.4%
7,CNC(=O)[C@H]1C[C@@H]2CN(S(=O)(=O)c3ccc(F)cc3)C[C@@H]2N1C,35.8%
8,NC(=O)c1cc2c(nc1CCOc1ccc(F)cc1)CCC2,31.2%
9,CCO[C@@H]1CO[C@@]2(CCCN(Cc3scnc3C)C2)C1,5.14%
10,CC1(C(=O)NC2CCCC2)CCCN(c2ncccn2)C1 (configuration not stated),0.301%
11,CC(C)CC(=O)N(C)CC(=O)Nc1ccc(Br)cn1,29.7%
12,CCN(Cc1ccccn1)C1CCN(c2ccccc2)C1=O (configuration not stated),-31.1%
13,Cc1nc(CN2CCC(O)(c3ccccc3F)CC2)c2ccccn12,23.9%
14,Fc1ccc(-c2cnc(CN3CCn4c(nnc4C4CC4)C3)o2)cc1,21.8%
15,CCS(=O)(=O)N1CC[C@H]2C(=O)N(Cc3cccnc3)CCO[C@H]2C1,-7.38%
16,O=C([C@H]1C[C@H]2OCC[C@H]2N(C(=O)c2ccccn2)C1)N1CCCCO1,22.2%
17,COc1ccc(CN2CC[C@H](O)[C@@H]2Cc2cnn(C)c2)cc1,47.4%
18,O=C(NCCS(=O)(=O)N1CCN(c2ncccn2)CC1)C1CCCC1,-33.5%
19,CC(=O)NCC(=O)N1CCN(CCN(C)C)c2ncccc2C1,6.79%
20,c1cc(-c2nnc(C3(c4ccc5c(c4)OCO5)CCOCC3)o2)ccn1,40.7%
21,CC1N(C)C(=O)COC12CCN(Cc1ccsc1)CC2 (configuration not stated),63%
22,CC(C)[C@@H]1CN(C2CCN(Cc3ccccc3)CC2)C[C@H]1NS(C)(=O)=O,64.9%
23,O=C(NCc1ccoc1)Nc1cc(C(F)(F)F)c[nH]c1=O,-45.5%
24,CC(C)CN1C(=O)C2(CCN(Cc3cccs3)C2)c2ccccc21 (configuration not stated),20.4%
25,Cc1nc(CCCNC(=O)Nc2cc(F)cc(F)c2)n[nH]1,55.5%
26,CNC(=O)c1cccc(CN2CCN(C3=NCC(C)(C)S3)CC2)c1,28.7%

row,SMILES,INHIBITION
1,O=C(NC[C@]12COC[C@H]1CN(C1CCOCC1)C2)c1ccco1,38.7%
2,CO[C@@H]1CN(c2ccccc2)S(=O)(=O)[C@@]12CCN(Cc1cncs1)C2,41.9%
3,O=C1CC2(CCN(CCO)C2)CN1c1cccc(F)c1 (configuration not stated),-9.02%
4,CCN1CCC(CC(=O)N2CCN(c3ccccc3OC)CC2C)CC1 (configuration not stated),21.2%
5,O=C(NCCc1ccc(I)s1)N1CCC1,-7.31%
6,CCc1nccn1C1CCCN(C(=O)c2ccn(-c3ccccc3)n2)C1 (configuration not stated),52.2%
7,CC(C)c1nn(C)c(N(C)C)c1CNC1CCOc2ccccc21 (configuration not stated),12.2%
8,CS(=O)(=O)N1C[C@@H]2COC[C@]2(CN2CCOCC2)C1,65.9%
9,Cn1cc(N2CCC3(CCCN(Cc4ccc(F)cc4)C3)C2=O)cn1 (configuration not stated),67.2%
10,COCC1CN(Cc2ccc(OC)cc2)Cc2nnn(CC3CC3)c21 (configuration not stated),18.7%
11,Cc1nc(Nc2ncc(C)s2)cc(C2CCCN2S(C)(=O)=O)n1 (configuration not stated),50.8%
12,Cc1ccc(C(C(=O)NCc2cc(C)[nH]n2)N(C)C)cc1 (configuration not stated),31.4%
13,Cc1cc(-c2cnc(C)nc2CN(C)C(=O)c2ccccn2)on1,18.3%
14,CC(C)CCN1CCN(C(=O)c2c[nH]c(=O)[nH]2)CC1,-16.8%
15,CCCc1cc(=O)n(CC(N)=O)c(-n2nc(C)cc2C)n1,81.3%
16,COCCN1CCCn2c(nc(CNC(=O)COC)cc2=O)C1,31.2%
17,Cc1nccn1-c1ccc(C(C)Nc2cnn(C)c(=O)c2Cl)cc1 (configuration not stated),52.6%
18,Cc1nnc2n1CCN(C(=O)c1ccc(Cn3cccc3)cc1)C2,-18.52%
19,CCCn1c(C)c(CC(=O)NCCOC)c2c1CC(C)(C)CC2=O,-3.72%
20,O=C(NCCCn1cccn1)N1CCCC1c1ccncc1 (configuration not stated),9.3%
21,Cn1c(=O)c2c(n3ncnc13)NC(=O)CC2c1ccc(F)cc1 (configuration not stated),54%
22,Cn1nc(-c2ccccc2)c(Br)c1C(=O)O,36.9%
23,Cc1nnc2n1CCN(Cc1csc(COc3ccccc3)n1)C2,-0.113%
24,CC(NC(=O)c1cccs1)C(=O)NS(=O)(=O)Cc1ccc(C#N)cc1 (configuration not stated),53.3%
25,O=C(NCc1ccnc(OCC(F)(F)F)c1)NCC1COCCO1 (configuration not stated),4.12%
26,COc1ccc(-c2cn3c(n2)CO[C@@H](CNCc2nccn2C)C3)cc1,16.2%
